“And” between values parts separate entries of the source, which are not always exact repeats. Equal entries are not always repeated. Inconclusive results are not listed. Unmarked numbers belong to inactive results. The source made the active and inactive calls. The call rests on the fitted dose curve; in most records, active means well fitted activation curve with a large enough effect in the repeat runs; inconclusive means weak or mixed curves; inactive means no such curve, though single readings can be large or run the other way.
molecular target: Nuclear receptor subfamily 1 group I member 2 (Rattus norvegicus) (UniProt Q9R1A7); assay: Rat pregnane X receptor (rPXR) activation by small molecules, qHTS assay (AID 1346983); details: rPXR luciferase reporter cells, One-Glo luminescence, 24 h; max activation: active compounds read high; further: nearly all actives have a fitted effect of over 20% in size
Sequence (Q9R1A7 whole entry, looked up): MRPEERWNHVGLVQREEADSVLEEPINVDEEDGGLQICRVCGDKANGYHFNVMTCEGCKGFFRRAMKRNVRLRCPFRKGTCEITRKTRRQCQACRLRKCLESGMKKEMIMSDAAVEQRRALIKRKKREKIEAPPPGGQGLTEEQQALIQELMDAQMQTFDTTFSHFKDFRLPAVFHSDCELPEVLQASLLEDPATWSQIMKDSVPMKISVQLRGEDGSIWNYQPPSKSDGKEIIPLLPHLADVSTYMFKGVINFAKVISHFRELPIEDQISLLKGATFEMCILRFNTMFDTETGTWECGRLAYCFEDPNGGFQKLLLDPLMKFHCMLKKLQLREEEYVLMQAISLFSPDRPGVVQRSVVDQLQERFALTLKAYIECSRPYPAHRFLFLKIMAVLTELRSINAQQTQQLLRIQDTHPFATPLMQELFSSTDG
Excerpt: National Center for Advancing Translational Sciences [NCATS] NIH Chemical Genomics Center [NCGC] U.S. Environmental Protection Agency [EPA] National Institutes of Environmental Health Sciences [NIEHS] National Toxicology Program [NTP] Assay overview: The Pregnane X receptor (PXR), a ligand activated nuclear receptor plays a critical role in the regulation of genes involved in drug metabolism and transporters. PXR binds xenobiotics and when compounds interact with PXR produces enhanced expression of CYP3A genes. In humans PXR activation and CYP3A4 induction can be problematic due to their interactions with co-medicated drugs and decrease their efficacy or increase their own metabolism. However, there are known species-specific differences with regard to PXR activation that should be taken into account when animal PXR data are extrapolated to humans. A cell based rat PXR (rPXR) assay (developed by Puracyp, Inc., CA) was used to assess the activation of rPXR.
Assay Protocol Summary: rPXR cells were dispensed at 2,000 per well in 5uL of assay medium into white, solid-bottom 1536-well plates using a Multidrop Combi dispenser (Thermo Scientific). The assay plates were incubated at 37 C for 5hr before transferring 23 nL of test compounds dissolved in DMSO and positive control via Pintool station (Wako). The assay plates were incubated at 37 C for 24 hr. Then 5ul One-Glo assay reagent (Promega) was added to each plate by a Flying Reagent Dispenser (FRD, Aurora Discovery) and following 30 min incubation at room temperature, luciferase activity was quantified on a ViewLux plate reader (Perkin Elmer).
On the % scale 0 is the no-effect control and ±100 the full control effect; potency means the concentration at half of the fitted maximal effect.

Row | SMILES | max activation | Potency
1 | CN(C)CCOC(c1ccc(Cl)cc1)c1ccccn1 (stereo not given) | -0.352% | –
2 | CO | -1.84% | –
3 | CCn1cc(C(=O)O)c(=O)c2cc(F)c(N3CCN(C)CC3)cc21 | -0.517% | –
4 | Nc1nc(F)nc2c1ncn2[C@@H]1O[C@H](CO)[C@@H](O)[C@@H]1O | -2.35% | –
5 | NC(CS)C(=O)O (stereo not given) | -0.0152% | –
6 | NS(=O)(=O)c1cc2c(cc1C(F)(F)F)NC(Cc1ccccc1)NS2(=O)=O (stereo not given) | -1.57% | –
7 | CCCCCCCCCCCCCCCCCCOCC(O)CO (stereo not given) | 3.52% | –
8 | NC(=O)c1ncn([C@@H]2O[C@H](CO)[C@@H](O)[C@H]2O)c1O | -0.429% | –
9 | CC(C)[N+](C)(C)CC(O)COc1cccc2ccccc12 (stereo not given) | -2.92% | –
10 | NCC[C@H](O)C(=O)N[C@@H]1C[C@H](N)[C@@H](O[C@H]2O[C@H](CN)[C@@H](O)[C@H](O)[C@H]2O)[C@H](O)[C@H]1O[C@H]1O[C@H](CO)[C@@H](O)[C@H](N)[C@H]1O | -10.2% | –
11 | NC(=O)CCCCC1CCSS1 (stereo not given) | -4.58% | –
12 | NS(=O)(=O)c1cc2c(cc1Cl)NC(CSCc1ccccc1)=NS2(=O)=O | -1.07% | –
13 | C=CCn1c(=O)n([C@@H]2O[C@H](CO)[C@@H](O)[C@H]2O)c2nc(N)[nH]c(=O)c21 | -4.51% | –
14 | OCCN1C[C@H](O)[C@@H](O)[C@H](O)[C@H]1CO | -2.71% | –
15 | OCc1ccccn1 | -1.13% | –
16 | [O-][N+](=Nc1ccccc1)c1ccccc1 | 13.9% | –
17 | NC(=O)c1ncn([C@@H]2O[C@H](CO)[C@@H](O)[C@H]2O)c1N | 0.984% | –
18 | O=C(O)/C=C/c1ccc(Cn2ccnc2)cc1 | -1.1% | –
19 | COc1cc(C(=O)N2CCOCC2)cc(OC)c1OC | -6.89% and 0.152% | –
20 | O=C(O)c1ccccc1-c1ccc(C(F)(F)F)cc1 | -1.61% | –

Row | SMILES | max activation | Potency
21 | NCCNC(=O)c1ccc(Cl)cn1 | -1.85% | –
22 | NC(N)=NS(=O)(=O)c1ccc(N)cc1 | -6.55% | –
23 | CCN1CCCC(OC(=O)C(c2ccccc2)c2ccccc2)C1 (stereo not given) | 0.492% | –
24 | CC(C)CCCC(C)CCCC(C)CCCCC(C)CCCC(C)CCCC(C)C (stereo not given) | -0.619% | –
25 | CCN(CC)C(=O)c1ccc(O)c(OC)c1 | -5.72% | –
26 | O=C1C(CCS(=O)c2ccccc2)C(=O)N(c2ccccc2)N1c1ccccc1 (stereo not given) | -2.19% | –
27 | CC(C)c1ccc2oc3nc(N)c(C(=O)O)cc3c(=O)c2c1 | – | 4470 nM (active)
28 | CCN(CC)S(=O)(=O)c1ccc(C(=O)O)cc1 | -1.28% | –
29 | NS(=O)(=O)c1cc(C2(O)NC(=O)c3ccccc32)ccc1Cl (stereo not given) | -0.257% | –
30 | CCCC(=O)O[C@]1(C(=O)CCl)[C@@H](C)C[C@H]2[C@@H]3CCC4=CC(=O)C=C[C@]4(C)[C@@]3(F)C(=O)C[C@@]21C | – | 1000 nM (active)
31 | OC/C=C/c1ccccc1 | -5.54% | –
32 | O=C(O)c1ccc[n+]([O-])c1 | -2.52% | –
33 | c1cc(CN2CCCCC2)cc(OCCCNc2nc3ccccc3s2)c1 | 2.06% | –
34 | COC(=O)[C@H]1[C@H]2C[C@@H]3c4[nH]c5cc(OC)ccc5c4CCN3C[C@H]2C[C@@H](OC(=O)COc2ccc(OC)cc2)[C@@H]1OC | -1.88% | –
35 | Cc1ncc(CSSCc2cnc(C)c(O)c2CO)c(CO)c1O | -2.5% | –
36 | CC1CCN(CCCC(=O)c2ccc(F)cc2)CC1 | -4.88% | –
37 | Cc1cc(C)c(NC(=O)CN(CC(=O)O)CC(=O)O)c(C)c1Br | -1.5% | –
38 | Cc1onc(-c2ccccc2)c1-c1ccc(S(N)(=O)=O)cc1 | -3.92% | –
39 | CCOC(=O)[C@H](CCc1ccccc1)N[C@@H](C)C(=O)N1CCC[C@H]1C(=O)O | -3.1% | –
40 | C=CCSCC1Nc2cc(Cl)c(S(N)(=O)=O)cc2S(=O)(=O)N1 (stereo not given) | 0.305% | –

Source: PubChem BioAssay (Tox21)
